From PubChem BioAssay
Active and inactive are the calls of the source.

Assays:
[1] = system: Plasmodium falciparum Sir2 (PF13_0152, Sir2A); assay: pfSir2 binders on small-molecule microarrays, primary screen, biochemical, small-molecule microarray, 635 nm fluorescence (AID 1098); conditions: small-molecule microarray binding, fluorescence 635 nm; higher = more signal;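 note: score merges spot fluorescence intensity with its signal-to-noise ratio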
[2] = small-molecule microarray binders of probe aDKK1, primary screen, biochemical, biotinylated probe, 635/667 nm fluorescence (AID 1099); conditions: higher = more signal;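 note: score merges 667nm spot fluorescence with signal to noise across triplicate slides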
[3] = small-molecule microarray binders of probe aCHRDL2, primary screen, biochemical, biotinylated probe, 635/667 nm fluorescence (AID 1100); conditions: higher = more signal
[4] = splicing luciferase reporter signal modulators, primary screen, spliceosome inhibition project, cell-based, HEK293, splice +/- reporter (AID 1101); conditions: luminescence, 24 h, higher = more signal, called active from +8 up or from −8 down;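 note: HEK293 cells carrying a splicing-competent luciferase reporter gene; test concentration not given here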
[5] = target: Fibroblast growth factor 10 (Homo sapiens) (UniProt O15520); assay: FGF10 binders on small-molecule microarrays, primary screen, biochemical, small-molecule microarray, 635 nm fluorescence (AID 1102); conditions: FGF10 binding, fluorescence 635 nm, higher = more signal
[6] = system: glycogen synthase kinase-3 (GSK3A per assay name; protocol says GSK3B); assay: GSK3 binders on small-molecule microarrays, primary screen, biochemical, small-molecule microarray, 635 nm fluorescence, GSK3A (AID 1103); conditions: small-molecule microarray binding, fluorescence 635 nm; higher = more signal; note: the record names both GSK3A and GSK3B
[7] = target: Epidermal growth factor receptor (Homo sapiens) (UniProt P00533); assay: EGFR binders on small-molecule microarrays, primary screen, biochemical, small-molecule microarray, 635 nm fluorescence (AID 1104); conditions: EGFR binding, higher = more signal;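 note: score merges 667 nm emission intensity with spot signal to noise over triplicate slides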
[8] = target: Follistatin-related protein 3 (Homo sapiens) (UniProt O95633); assay: FSTL3 binders on small-molecule microarrays, primary screen, biochemical, small-molecule microarray, 635 nm fluorescence (AID 1105); conditions: FSTL3 binding, higher = more signal;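 note: score merges emission near 667 nm and signal to noise per printed spot across three slides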
[9] = target: Dickkopf-related protein 1 (Homo sapiens) (UniProt O94907); assay: DKK1 binders on small-molecule microarrays, primary screen, biochemical, small-molecule microarray, 635 nm fluorescence scan (AID 1106); conditions: DKK1 binding, higher = more signal;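 note: score merges emission near 667 nm with signal to noise over three replicate slides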
[10] = system: Inhibin beta A chain (activin A); assay: INHBA (activin A) binders on microarrays, primary screen, biochemical, small-molecule microarray, 635 nm fluorescence scan (AID 1107); conditions: small-molecule microarray binding, higher = more signal;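 note: mouse activin A protein probed at 4.33 µg/mL on printed slides; score merges bound-protein fluorescence near 667 nm with spot signal-to-noise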
[11] = system: Human papillomavirus type 1a protein E7 (residues 44-93); assay: HPV1a E7 fragment binders on microarrays, primary screen, biochemical, small-molecule microarray, residues 44-93, 635 nm fluorescence (AID 1108); conditions: small-molecule microarray binding, fluorescence 635 nm; higher = more signal;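 note: E7 fragment applied at 1 µg/mL in TBST for 1 h at 4 C; score combines spot fluorescence with its signal to noise ratio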
[12] = modulators of HCV replicon luciferase signal, primary screen, HCV replication inhibitor project, Huh7 cells, luciferase reporter (AID 1109); conditions: 48 h, higher = more signal;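 note: huh7 hepatoma cells harbouring a luciferase neomycin HCV replicon reporter; luciferase luminescence as measure of HCV replicon replication; test concentration not given here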
[13] = target: Left-right determination factor 2 (Homo sapiens) (UniProt O00292); assay: LEFTY2 binders on small-molecule microarrays, primary screen, biochemical, small-molecule microarray, 635 nm fluorescence scan (AID 1110); conditions: LEFTY2 binding, higher = more signal
[14] = target: Calmodulin-1 (Homo sapiens) (UniProt P0DP23); assay: CALM1 binders on microarrays, EGTA buffer, profiling panel, biochemical, small-molecule microarray, Cy5-labelled CALM1 (AID 1111); conditions: Cy5-CALM1 binding fluorescence, higher = more signal;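 note: labelled calmodulin applied in Tris saline Tween buffer holding calcium plus EGTA and DTT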
[15] = target: Calmodulin-1 (Homo sapiens) (UniProt P0DP23); assay: calcium-bound CALM1 binders on microarrays, profiling panel, artefact control for SMM control-protein annotation, biochemical, small-molecule microarray, Cy5-labelled CALM1, plus calcium (AID 1112); conditions: Cy5-CALM1 binding fluorescence, higher = more signal;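 note: score merges spot fluorescence with signal to noise from triplicate slides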
[16] = small-molecule microarray binders of probe aWnt5a, primary screen, biochemical, biotinylated probe, 635/667 nm fluorescence (AID 1113); conditions: higher = more signal;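 note: score merges 667 nm fluorescence intensity with signal-to-noise per printed feature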
[17] = small-molecule microarray binders of probe aShh, primary screen, biochemical, biotinylated probe, 635/667 nm fluorescence (AID 1114); conditions: higher = more signal;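 note: probe is biotin-labelled aShh protein from a stem cell growth factor screen; measures binding of labelled protein to compounds printed on the slide; score merges feature fluorescence at 667 nm with signal-to-noise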
[18] = small-molecule microarray binders of probe aNog, primary screen, biochemical, biotinylated probe, 635/667 nm fluorescence (AID 1115); conditions: higher = more signal;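 note: probe is biotinylated aNog protein used at 0.15 µg/mL for 1 h at 4 C; z-score combines 667 nm fluorescence of each spot with its signal to noise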
[19] = target: Torsin-1A-interacting protein 1 (Homo sapiens) (UniProt Q5JTV8); assay: LAP1 binders from COS7 cell lysate, primary screen, small-molecule microarray, 635/667 nm fluorescence (AID 1116); conditions: COS7-hLAP1 lysate binding, 635 nm fluorescence, higher = more signal
[20] = target: Alpha-bungarotoxin (Bungarus multicinctus) (UniProt P60615); assay: alpha-bungarotoxin binders on microarray, profiling panel, artefact control for SMM control protein annotation, biochemical, small-molecule microarray, Alexa647 label, 635/667 nm fluorescence (AID 1117); conditions: alpha-BTX-A647 binding fluorescence, higher = more signal
Alpha-bungarotoxin (Bungarus multicinctus), sequence (P60615 whole entry, looked up): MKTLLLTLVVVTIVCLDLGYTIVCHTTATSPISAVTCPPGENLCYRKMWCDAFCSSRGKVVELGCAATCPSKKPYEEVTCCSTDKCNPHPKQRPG

Epidermal growth factor receptor (Homo sapiens), sequence (P00533 whole entry, looked up): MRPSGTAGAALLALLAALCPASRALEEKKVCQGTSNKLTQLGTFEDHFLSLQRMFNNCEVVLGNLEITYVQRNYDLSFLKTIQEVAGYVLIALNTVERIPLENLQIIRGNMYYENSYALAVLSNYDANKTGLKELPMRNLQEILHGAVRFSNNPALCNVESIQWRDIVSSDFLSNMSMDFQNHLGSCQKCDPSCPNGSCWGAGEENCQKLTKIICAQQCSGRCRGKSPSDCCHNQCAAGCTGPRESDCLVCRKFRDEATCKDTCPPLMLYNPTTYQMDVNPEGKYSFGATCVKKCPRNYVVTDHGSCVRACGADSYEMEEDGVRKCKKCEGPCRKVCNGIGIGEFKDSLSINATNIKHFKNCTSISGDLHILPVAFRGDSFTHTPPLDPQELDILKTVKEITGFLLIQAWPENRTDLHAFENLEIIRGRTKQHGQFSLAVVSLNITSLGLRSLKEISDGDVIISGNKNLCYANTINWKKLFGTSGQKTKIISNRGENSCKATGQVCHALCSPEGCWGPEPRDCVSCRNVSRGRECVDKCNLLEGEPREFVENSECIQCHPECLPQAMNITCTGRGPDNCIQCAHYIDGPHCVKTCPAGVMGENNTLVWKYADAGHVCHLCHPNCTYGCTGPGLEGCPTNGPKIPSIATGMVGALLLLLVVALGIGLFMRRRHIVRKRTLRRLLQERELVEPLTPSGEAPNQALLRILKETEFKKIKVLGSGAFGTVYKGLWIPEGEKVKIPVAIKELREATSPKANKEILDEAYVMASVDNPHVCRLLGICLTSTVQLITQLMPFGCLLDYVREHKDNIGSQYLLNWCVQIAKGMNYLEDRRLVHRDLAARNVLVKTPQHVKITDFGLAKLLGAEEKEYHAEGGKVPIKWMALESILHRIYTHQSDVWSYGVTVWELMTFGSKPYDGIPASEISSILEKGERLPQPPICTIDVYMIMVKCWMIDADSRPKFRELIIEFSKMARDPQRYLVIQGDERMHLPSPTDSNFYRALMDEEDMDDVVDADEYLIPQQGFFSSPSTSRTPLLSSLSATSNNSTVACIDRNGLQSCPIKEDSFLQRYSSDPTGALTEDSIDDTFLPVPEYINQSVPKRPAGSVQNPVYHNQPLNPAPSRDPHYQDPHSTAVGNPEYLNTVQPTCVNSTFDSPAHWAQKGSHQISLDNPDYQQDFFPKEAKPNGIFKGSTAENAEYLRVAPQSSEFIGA
Follistatin-related protein 3 (Homo sapiens), sequence (O95633 whole entry, looked up): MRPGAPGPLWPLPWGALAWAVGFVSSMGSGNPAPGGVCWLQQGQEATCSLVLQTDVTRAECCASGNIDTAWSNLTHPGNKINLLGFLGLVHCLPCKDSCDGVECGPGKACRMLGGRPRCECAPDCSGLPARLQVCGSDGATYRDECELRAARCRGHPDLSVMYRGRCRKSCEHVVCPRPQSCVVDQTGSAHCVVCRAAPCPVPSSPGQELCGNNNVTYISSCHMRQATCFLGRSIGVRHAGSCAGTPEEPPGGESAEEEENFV
Torsin-1A-interacting protein 1 (Homo sapiens), sequence (Q5JTV8 whole entry, looked up): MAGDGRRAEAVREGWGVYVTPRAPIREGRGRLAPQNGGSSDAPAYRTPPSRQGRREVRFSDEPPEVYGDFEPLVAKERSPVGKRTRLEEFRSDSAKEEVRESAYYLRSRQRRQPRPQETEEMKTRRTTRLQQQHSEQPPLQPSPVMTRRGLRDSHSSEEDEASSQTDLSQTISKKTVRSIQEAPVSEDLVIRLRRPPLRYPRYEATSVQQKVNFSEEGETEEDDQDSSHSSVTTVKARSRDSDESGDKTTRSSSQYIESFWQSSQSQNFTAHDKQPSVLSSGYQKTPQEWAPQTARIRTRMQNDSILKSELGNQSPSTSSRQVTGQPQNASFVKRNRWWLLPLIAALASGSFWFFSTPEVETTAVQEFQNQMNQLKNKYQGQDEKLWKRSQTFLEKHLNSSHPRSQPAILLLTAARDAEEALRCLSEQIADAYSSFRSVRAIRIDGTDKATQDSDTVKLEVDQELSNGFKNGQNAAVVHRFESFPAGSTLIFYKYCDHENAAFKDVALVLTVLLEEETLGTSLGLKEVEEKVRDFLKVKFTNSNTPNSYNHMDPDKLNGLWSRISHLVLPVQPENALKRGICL
Fibroblast growth factor 10 (Homo sapiens), sequence (O15520 whole entry, looked up): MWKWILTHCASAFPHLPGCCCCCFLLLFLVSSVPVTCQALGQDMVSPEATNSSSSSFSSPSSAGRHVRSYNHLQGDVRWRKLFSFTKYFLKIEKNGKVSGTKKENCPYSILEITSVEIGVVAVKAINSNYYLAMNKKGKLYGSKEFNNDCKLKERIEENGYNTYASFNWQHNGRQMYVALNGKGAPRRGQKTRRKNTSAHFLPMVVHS
Left-right determination factor 2 (Homo sapiens), sequence (O00292 whole entry, looked up): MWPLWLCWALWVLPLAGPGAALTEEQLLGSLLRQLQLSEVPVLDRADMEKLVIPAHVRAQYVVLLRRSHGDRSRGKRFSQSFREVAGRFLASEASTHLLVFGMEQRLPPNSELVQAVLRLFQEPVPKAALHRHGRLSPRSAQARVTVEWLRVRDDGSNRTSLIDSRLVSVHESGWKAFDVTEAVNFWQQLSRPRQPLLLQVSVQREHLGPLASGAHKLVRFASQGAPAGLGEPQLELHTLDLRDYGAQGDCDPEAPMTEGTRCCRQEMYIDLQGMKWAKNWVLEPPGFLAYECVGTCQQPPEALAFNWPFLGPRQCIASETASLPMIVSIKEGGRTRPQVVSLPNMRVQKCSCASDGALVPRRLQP
Dickkopf-related protein 1 (Homo sapiens), sequence (O94907 whole entry, looked up): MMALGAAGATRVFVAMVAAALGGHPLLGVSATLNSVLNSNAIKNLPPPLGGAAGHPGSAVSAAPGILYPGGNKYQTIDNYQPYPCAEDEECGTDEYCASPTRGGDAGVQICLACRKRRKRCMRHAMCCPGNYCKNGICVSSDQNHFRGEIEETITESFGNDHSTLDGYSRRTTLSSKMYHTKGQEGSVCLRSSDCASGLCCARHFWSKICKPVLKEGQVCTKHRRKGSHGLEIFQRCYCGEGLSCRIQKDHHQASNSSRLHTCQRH

Structure (SMILES) | composite z-score [1] | composite z-score [2] | composite z-score [3] | z-score [4] | composite z-score [5] | composite z-score [6] | composite z-score [7] | composite z-score [8] | composite z-score [9] | composite z-score [10] | composite z-score [11] | z-score [12] | composite z-score [13] | composite z-score [14] | composite z-score [15] | composite z-score [16] | composite z-score [17] | composite z-score [18] | composite z-score [19] | composite z-score [20]
COc1ccc([Si](C)(C)[C@H]2[C@H](CC(=O)N3Cc4ccccc4C[C@H]3CO)O[C@@]3(C(=O)N(Cc4cccc(N5C(=O)COc6ccccc65)c4)c4ccccc43)[C@@H]2C)cc1 | 1.18 | -0.225 | -0.261 | -1.72 (inactive) | 0.818 | 0.52 | 1.13 | 1.26 | 1.12 | 1.23 | 0.354 | -3.73 | 0.818 | 0.191 | -0.185 | 0.0094 | 0.0637 | -0.0118 | 0.7 | 1.87
O=C1c2ccccc2[C@](Cc2ccccc2I)(C(=O)O)[C@H](c2ccc(CO)cc2)N1Cc1ccccc1Cl | 0.96 | 0.815 | 1.06 | 0.0252 (inactive) | 0.235 | -0.0679 | -0.197 | 0.521 | 0.697 | 0.623 | 1.15 | -0.219 | -0.0287 | 1.56 | 0.586 | -0.163 | -0.189 | 0.195 | 0.957 | 2.29
Cc1ccc(N2C(=O)c3ccccc3[C@](C)(C(=O)NC3CC3)[C@@H]2c2ccc(CO)cc2)nc1 | -0.168 | 0.931 | 0.541 | 0.466 (inactive) | -0.0779 | -0.0639 | -0.0541 | 0.44 | 0.272 | 1.13 | -1.22 | 0.344 | 0.129 | -2.49 | -0.231 | -0.0792 | -0.341 | 0.0265 | 1.26 | 0.413
NC(=O)NCC#Cc1ccc2c(c1)[C@]1(C(=O)N2)[C@H](c2ccc(OCCO)cc2)N2[C@H](c3ccccc3)[C@H](c3ccccc3)OC(=O)[C@H]2[C@@H]1C(=O)Nc1nc2ccccc2s1 | 0.0284 | 0.918 | 1.2 | -1 (inactive) | 0.178 | -0.282 | -0.345 | 0.224 | -0.463 | 1.35 | -0.107 | -0.495 | -0.64 | 0.728 | 0.789 | -0.184 | 0.046 | 0.339 | 0.173 | 1.03
C=CCC(OC(C)=O)[C@@H]1[C@@H](N(Cc2cc3ccccc3o2)C(=O)c2ccc(-c3ccccc3)cc2)c2cc(OCCCO)ccc2N1C(=O)c1ccc(-c2ccccc2)cc1 (stereo not given in full) | -0.149 | 0.232 | 0.641 | -1.04 (inactive) | 0.0657 | -0.402 | -0.154 | 0.0956 | -0.0818 | 1.27 | -0.292 | -0.366 | 0.0559 | 0.0671 | 1.29 | 0.0628 | -0.282 | 0.502 | 0.2 | 0.484
CC(C)C[C@@H]1NC(=O)[C@@]23C(=O)N[C@@H](Cc4ccccc4)C2[C@H](C)[C@@]2(C)O[C@H]2C3/C=C/CC/C=C/CNC(=O)[C@@H](C)NC1=O (stereo not given in full) | 0.624 | -0.246 | -0.722 | -0.585 (inactive) | 1.39 | 0.374 | 0.732 | 1.07 | 0.81 | 1.29 | -0.211 | 0.42 | 0.575 | -0.643 | -1.39 | -0.154 | -0.229 | 0.117 | -0.152 | -0.195
